Assays:
Assay in all cases: PBM binding z-score (relative to random genomic background probes); higher = stronger binding; sequences stand for … in GC…GCGATTGACAGCGTAGAATGAAGG
[1] = tested on: RARb homodimer (NR concentration 270 nM)
Procedure, shortened: (§1)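 Antibodies against each partner of ligand-free nuclear receptor dimers (one per run) detected binding on custom Agilent 4×180K protein-binding microarrays after 1 h incubation. The double-stranded probes had 34-nt variable regions carrying direct-repeat seeds, single-nucleotide variants, half-site ablations and random human genomic background sequences. Binding z-scores, from regression-normalized fluorescence, use the random background probes as reference.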

[2] = tested on: RARg:RXRa (NR concentration 270 nM, RXRa partner concentration 90 nM)
Procedure, shortened: as §1

[3] = tested on: RARg homodimer (NR concentration 270 nM)
Procedure, shortened: as §1

[4] = tested on: RXRa DBDmut IVT, anti-RXR (DBD mutation: RXRa K156A/R161A, NR concentration 90 nM)
Procedure, shortened: as §1

[5] = tested on: RXRa homodimer (NR concentration 180 nM)
Procedure, shortened: as §1

[6] = tested on: THRa:RXRa (NR concentration 90 nM, RXRa partner concentration 90 nM)
Procedure, shortened: as §1

[7] = tested on: THRa homodimer (NR concentration 90 nM)
Procedure, shortened: as §1

[8] = tested on: VDR:RXRa (NR concentration 270 nM, RXRa partner concentration 90 nM)
Procedure, shortened: as §1

[9] = tested on: VDR homodimer (NR concentration 270 nM)
Procedure, shortened: as §1

Sequence	PBM binding z-score [1]	PBM binding z-score [2]	PBM binding z-score [3]	PBM binding z-score [4]	PBM binding z-score [5]	PBM binding z-score [6]	PBM binding z-score [7]	PBM binding z-score [8]	PBM binding z-score [9]
TGAATGCGGTTAAAGATCAGGGAACGTGGCGTCG	-0.707	-0.0436	-0.136	-0.853	0.338	-0.164	-0.454	-0.54	-0.55
TAGCCTAGGTCATTGGGTCAGTATAGTACGCATC	4.17	5.16	5.23	1.87	3.63	3.25	1.84	4.26	2.21
ACAGCCAGGTGATGAAGGTAACTCAGGCTATCAT	-0.0957	-0.0664	0.0616	-0.658	0.21	1.1	0.166	-0.126	-0.584
CCTATAAGTTGACCATAAGGGCAACCGAAGCTCG	2.31	2.2	1.31	0.769	0.942	2.44	1.2	1.06	1.32
GCTATTAGTTGAAAGGGAAACCGAATGATTCTCG	-0.448	-0.0918	0.0889	0.797	-0.215	-0.127	-0.399	0.00748	0.461
CCGACTGGGGCAAGGTTAGCATAACGCACAGCCA	0.752	0.574	0.814	-0.5	0.57	0.333	-0.266	-0.429	-0.191
TCTTGTAGATAAACAGGAGGTTAAGAAAGATCGA	0.563	0.413	0.451	0.64	0.929	0.693	-0.428	0.873	-0.0637
GCGCCTGGGGCATCAGCAGGTTACCATAACTTAA	0.912	0.748	0.657	-0.312	0.179	0.955	-0.0466	-0.28	-0.553
CCTTACGGGTGACTCCAGGTTATAGCATCGGAGT	0.532	0.648	0.639	-0.594	0.973	3.65	0.215	0.497	0.0105
AGTATGAGGTTAAGATCAGGGAAACAGAATACAT	1.09	2.13	1.66	0.674	2.42	2.63	0.96	1.18	0.755
CGAACTAGGTCAAGGACAGTCAATCTCCGCACGC	3.32	3.79	4.63	1.46	2.57	3.19	1.96	1.61	0.563
AATAGAGGGTCATCGTAGGCCAGAGTACGCACAG	3.48	5.35	5.12	2.46	5.77	4.26	0.0486	4.64	2.55
GGAACGAGGGCATTAGAGTTGATAGCATGGCGAT	0.848	1.11	1.65	2.84	0.695	2	-0.303	2.83	2.49
ATCTCTAGGTAAAGATAGTGCAGTGAATGCAAAT	-0.372	0.0561	0.36	-0.368	0.254	0.223	-0.337	0.0652	-0.144
GCTCGGAGCACAAGGTCAGAGCTTTGTCCGTAGA	2.85	2.63	2.19	0.228	2.25	2.75	0.948	1.2	0.184
TCTGCTAGGTCAACGATGGTCAGCCAATCTGCTA	3.23	4.3	5.2	1.06	2.55	3.16	0.561	–	-0.316
CGTCCAAGGTCATAGGAGGTCAGTAAAGACAGAT	5.26	6.85	7.38	4.16	6.73	5.25	3.1	6.61	4.5
TGTCAAAGTTCAAAGTTAACGTAAGTATCCACAC	3.88	5.8	5.72	4.53	5.86	2.62	0.00571	–	4.02
ACTAGCAGGCCAAGTTTGGGTCCCTCAAACAAAG	-0.155	-0.211	-0.235	-0.528	-0.565	0.0407	-0.344	-0.796	-0.397
TCTAATAGTTGAAGGGCAACCGACGAGTCCGTTT	1.24	0.639	0.887	1.7	0.869	0.0071	-0.423	0.759	1.41
GCTTGTTGATCAAGGTTAAGAAAGACTAAGCTAA	0.2	0.237	0.0786	0.0866	0.387	1.23	-0.213	0.122	-0.369
TCTAGCAGGCCAGCGGGTCACTCAAGAGGTACGG	2.01	2.14	1.56	0.000361	1.77	1.42	-0.34	0.435	-0.133
TCGAGTAGGTTATGGGCATTCAGAATGGCGTCGA	-0.0176	-0.0222	-0.106	-0.148	0.459	-0.261	-0.66	-0.235	-0.437
GCTTGGAGATCAAGGTTAAGAAAGACTAAGCTAA	0.301	0.332	0.139	-0.28	1	1.16	-0.468	0.128	0.0219
ATATGTAGGTTACATCAGGGTCATTCAGGCTATG	3.47	4.16	2.29	1.46	4.28	4.05	2.29	5.14	3.17
GATACAGGGTCAAGGCCAGAGGACGCGTATTGAT	3.63	5.29	4.94	2.07	5.78	3.64	1.43	4.11	2.28

Reference: the supplement of paper PMC6555819
